In the library only some 8.3% were active in any assay of this set; here they are far more common.
HCV inhibitor = blocks hepatitis C virus; Huh7.5.1 HCVcc-Cre infection, luciferase reporter, 44 h; Potency, µM (doses to about 41.8 µM), for the others: top-dose activity change, negative = inhibition, most hits filed as inhibitors; 3.4% of 340,000 active; note: potency is the fitted concentration of half-maximal effect
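Infectious HCVcc-Cre (~0.5 moi) was added to cells just after compound, with cells seeded 4 h earlier at 1,000 per well. Luciferase activity after 44 h culture reported infection; substrate was incubated 15 min at room temperature before reading.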
HCMV inh = inhibitors of human cytomegalovirus; 4.5% of 410,000 active; activity change, negative = inhibition, % at 57.5 µM; HFF cells, HCMV-luciferase reporter, 72 h; hits give low values; in the data active = activity change below about -60%; inconclusive = no clear call, values can overlap the other calls; inactive = above about -39%
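HFF cells seeded 16 h at 37C, treated with compounds, infected with luciferase-reporter HCMV at MOI 1 PFU/cell; luciferase read at 72 h post infection, normalized to buffer-only and Salinomycin controls.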
FMDV inh = foot and mouth disease virus antiviral activity | FMDV antiviral cell-based qHTS | Potency, µM (series often up to 57.9 µM), inactives show top-dose activity change, negative = inhibition, usual class: inhibitors | 1.2% of 410,000 active | AID 1159524; calls by dose curve; tested in HEK293T cells; note: read-out not given here; potency is the fitted concentration of half-maximal effect; nearly all actives have a fitted effect of over 45% in size
Giardia FBPA inh-1 = blocks Giardia fructose-bisphosphate aldolase activity. A8B2U2. purified Giardia FBPA. Potency, µM (doses to about 59.6 µM), inactives show at the highest dose activity, negative = inhibition, actives largely listed as inhibitors. 0.71% of 290,000 active. AID 2451; note: potency is the fitted concentration of half-maximal effect; nearly all actives have a fitted effect of over 55% in size
Target sequence (A8B2U2 whole entry, looked up): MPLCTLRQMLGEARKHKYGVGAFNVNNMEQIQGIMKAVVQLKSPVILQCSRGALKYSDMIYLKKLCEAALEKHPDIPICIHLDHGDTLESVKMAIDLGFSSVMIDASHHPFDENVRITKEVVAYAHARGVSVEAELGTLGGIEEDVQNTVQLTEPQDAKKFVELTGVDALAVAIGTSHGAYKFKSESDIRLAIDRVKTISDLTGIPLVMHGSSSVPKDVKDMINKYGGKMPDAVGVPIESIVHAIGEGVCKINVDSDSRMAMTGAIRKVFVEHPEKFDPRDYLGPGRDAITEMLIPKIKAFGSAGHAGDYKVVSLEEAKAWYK
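40 nM FBPA preincubated 10 min at RT with compound (up to 57.5 uM final), then substrate plus GAPDH/TPI/NAD/arsenate coupling and diaphorase/resazurin added. Fluorescence read after 20 min at RT, 525/598 nm.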
Lassa entry inh = inhibitors of Lassa virus binding or cell entry. Lassa virus pseudotype entry inhibition, cell reporter. 1.2% of 300,000 active. Potency, µM (titrated, usually from 37.9 µM), inactives show at the top dose activity change, negative = inhibition, hits mostly inhibitors. AID 540256; calls by dose curve; tested in HEK293 cells; note: potency is the fitted concentration of half-maximal effect; nearly all actives have a fitted effect of over 50% in size
Marburg entry inh = blocks Marburg virus binding to or entry into cells. Potency, µM (top dose mostly 37.8 µM), inactives show at the top dose activity change, negative = inhibition, actives largely listed as inhibitors. AID 540276. 1.8% of 300,000 active. Marburg virus pseudotyped entry inhibition, cell reporter; calls by dose curve; tested in HEK293 cells; note: potency is the fitted concentration of half-maximal effect
Giardia growth = inhibitors of Giardia lamblia growth; shares compounds with Giardia FBPA inh-1; 5% of 1,500 active; Giardia lamblia trophozoite growth inhibition; Potency, µM (titrated, usually from 57.5 µM), inactives show top-dose activity change, negative = inhibition, most hits filed as inhibitors;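 note: potency is the fitted concentration of half-maximal effect; trophozoites exposed to compound for 48 h at 37 °C; nearly all actives have a fitted effect of over 70% in size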
Mammalian tox = mammalian cytotoxicity of Giardia aldolase inhibitor hits; shares compounds with Giardia FBPA inh-1; mammalian cell viability counter-screen, qHTS; Potency, µM (titrated, usually from 57.5 µM), inactives show top-dose viability change, negative = toxicity, most hits filed as inhibitors; 4% of 1,500 active; AID 2786;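 note: Chinese hamster ovary cells used as mammalian cytotoxicity surrogate; viability measured as cellular ATP by luminescence; potency is the fitted concentration of half-maximal effect; compound exposure lasted 48 h before reading; nearly all actives have a fitted effect of over 60% in size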
Giardia FBPA inh-2 = confirmation of Giardia fructose-bisphosphate aldolase inhibitors. shares compounds with Giardia FBPA inh-1. purified Giardia aldolase enzyme activity, qHTS. Potency, µM (top dose mostly 57.5 µM), inactives show at the top dose activity change, negative = inhibition, actives largely listed as inhibitors. 5% of 1,500 active. AID 2787; note: potency is the fitted concentration of half-maximal effect; nearly all actives have a fitted effect of over 45% in size
Rabbit FBPA inh = rabbit FBP aldolase inhibition by Giardia aldolase hits | shares compounds with Giardia FBPA inh-1 | Rabbit muscle FBPA enzyme inhibition, selectivity counter-screen | Potency, µM (titrated, usually from 57.5 µM), for the others: at the highest dose activity, negative = inhibition, most hits filed as inhibitors | 4% of 1,500 active | AID 2794; note: potency is the fitted concentration of half-maximal effect; nearly all actives have a fitted effect of over 60% in size
Target sequence (P00883 whole entry, looked up): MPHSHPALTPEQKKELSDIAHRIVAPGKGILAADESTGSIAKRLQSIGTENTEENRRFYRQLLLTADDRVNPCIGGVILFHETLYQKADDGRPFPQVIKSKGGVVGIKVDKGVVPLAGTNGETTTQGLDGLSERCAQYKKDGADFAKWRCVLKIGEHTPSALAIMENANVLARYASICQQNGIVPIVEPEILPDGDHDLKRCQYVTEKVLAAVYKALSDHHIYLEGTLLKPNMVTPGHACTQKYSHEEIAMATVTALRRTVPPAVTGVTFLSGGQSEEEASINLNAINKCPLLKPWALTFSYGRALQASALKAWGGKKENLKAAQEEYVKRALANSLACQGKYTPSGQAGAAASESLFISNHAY
GAPDH coupling = counter-screen for Giardia aldolase inhibitors: GAPDH coupling enzyme | shares compounds with Giardia FBPA inh-1 | 6% of 1,500 active | GAPDH coupling enzyme counterscreen, biochemical, qHTS | AID 2795 | Potency, µM (top dose mostly 57.5 µM), for inactives: top-dose activity change, negative = inhibition, most hits filed as inhibitors; note: potency is the fitted concentration of half-maximal effect; nearly all actives have a fitted effect of over 55% in size
The depositor's hits bear a star; ? = inconclusive; . = no result given; [ ] = another dose, or the depositor's remark. Unless noted, calls come from the whole dose curve; as a rule, active = well fitted curve in the direction sought with a large enough effect; inconclusive = small, poorly fitted or top-dose-only effect, or another doubt; inactive = no such curve, though single readings can be large; an effect the other way counts as inactive or inconclusive. % is set by controls: 0 for no effect and ±100 for the full control effect.

SMILES	HCV inhibitor	HCMV inh	FMDV inh	Giardia FBPA inh-1	Lassa entry inh	Marburg entry inh	Giardia growth	Mammalian tox	Giardia FBPA inh-2	Rabbit FBPA inh	GAPDH coupling
COC(=O)[C@@H]1CC23C(=NC(c4ccc([N+](=O)[O-])cc4)=C(C(F)(F)F)[C@@H]2N(C)c2ccccc23)N1C(C)=O (some centres undefined)	.	.	.	.	.	8.4%[14.2 µM]	.	.	.	.	.
CCOc1ccc(N=Nc2ccc(O)c3ncccc23)cc1	7.94µM*	-87.1*	13.6%	-8.4%	-20.0%[46.1 µM]	?	16.7%[38.3 µM]	-25.4%	?	-7.5%	-21.6%
CCCCC(=O)NC(=S)Nc1nnn(CCC)n1	-2.9%	-98.2*	14.3%	1.77µM*	-4.8%	9.4%[46.1 µM]	-6.4%[38.3 µM]	39.8µM*	-14.7%	7.7%	?
CC(=O)Nc1sc(N/N=C\c2ccc(O)cc2)nc1-c1cccs1	7.0%	-27.3	16.9%	-17.8%	.	.	.	.	.	.	.
CCc1noc(C)c1C(=O)N1CCN(c2ccc([N+](=O)[O-])cc2)CC1	.	38.1	?	.	.	.	.	.	.	.	.
COC(=O)c1cc2oc3ccccc3c2n1CC(=O)Nc1ccc(OC)c(OC)c1OC	.	-28.4	-5.1%	.	.	?	.	.	.	.	.
c1ccc2c(Nc3nc(-c4ccncc4)nc4ccccc34)cccc2c1	?	84.8	-0.2%	-23.0%	-5.2%	?	.	.	.	.	.
CCOC(=O)c1c(CN(CC)CC)n(-c2ccccc2)c2ccc(O)cc12	-19.9%	-29.1	7.8%	15.8%	-13.7%	?	.	.	.	.	.
Cc1cccc(NNC(N)=S)c1	18.1%	68.2	-8.9%	19.9µM*	2.0%	15.7%[46.1 µM]	10.9%	11.3%	0.1%	-0.3%	10.0%
N#Cc1c(NC(=O)CCN2C(=O)c3ccccc3C2=O)oc(-c2ccccc2)c1-c1ccccc1	-26.5%	15.7	-20.8%	0.3%	-5.8%	4.6%	.	.	.	.	.
Cc1ccc2[nH]nc(C(=O)N3CCOc4ccc(CN5CCc6sccc6C5)cc4C3)c2c1	.	.	-20.8%	.	.	.	.	.	.	.	.
Cc1cccc(N=Nc2ccc(O)c3ncccc23)c1	5.62µM*	-102.2*	5.8%	.	?	4.47µM*	.	.	-19.7%	-17.6%	-13.3%
COc1ccc(C2/C=C\CN(C(=O)CC(C)(C)C)C(C)C(=O)N2Cc2ccc(F)cc2)cc1 (centres undefined)	.	.	.	1.7%	.	.	.	.	.	.	.
COc1cccc2sc(Nc3nnc(-c4ccc(F)cc4)o3)nc12	?	30.2	14.5%	15.8µM*	.	.	66.6%	-10.6%	13.1%	-5.8%	-0.3%
CCOC(=O)c1c(NC(C)=O)c2c3c(sc2n1Cc1nc(-c2ccccc2Cl)oc1C)CCCC3	.	-19.6	-0.2%	.	.	-1.5%[46.1 µM]	.	.	.	.	.
COc1cc(-c2nnc(SCC(=O)N(C)C3CCCCC3)o2)cc(OC)c1OC	.	-8.5	0.0%	.	-0.4%[46.1 µM]	-4.5%[46.1 µM]	.	.	.	.	.
Nc1ncnc(Sc2ncccn2)c1[N+](=O)[O-]	?	40.5	31.6µM*	17.7µM*	.	.	5.1%[10.4 µM]	?	3.5%	-1.7%	17.6%
O=C(NC(=S)Nc1cccc(C(F)(F)F)c1)c1ccc2nonc2c1	7.5%	?	-29.9%	9.98µM*	?	?	6.4%[10.4 µM]	-9.4%	8.8%	0.0%	3.1%
COc1cc(CN2CCC(C(=O)NC3CCCC3)CC2)cc(OC)c1O	5.4%	-3.7	0.0%	17.7µM*	2.1%	0.9%	7.2%	-11.7%	3.98µM*	?	?
NC(=S)NNc1cccc(Cl)c1	-16.1%	8.2	-23.5%	12.6µM*	3.7%	15.4%[46.1 µM]	48.0%	8.0%	-16.2%	-5.1%	-6.7%
O=S1(=O)N=C(N/N=C/c2cccs2)c2ccccc21	1.1%	-16.6	8.3%	2µM*	?	-31.3%[46.1 µM]	-3.3%[38.3 µM]	-4.7%	1.1%	11.7%	4.3%
Cc1ccc(N2C(=O)N(Cc3cccc(Cl)c3)c3ccccc3S2(=O)=O)cc1	.	?	-17.0%	.	-27.3%[46.1 µM]	.	.	.	.	.	.
N#CCCn1c(=O)c(-c2ccccc2)nc2cnc(Oc3ccccc3)nc21	.	.	0.8%	-0.1%	.	.	.	.	.	.	.
O=[N+]([O-])c1ccc(O)c(/C=N/NC2=NS(=O)(=O)c3ccccc32)c1	-13.0%	22.4	-5.5%	8.89µM*	-0.6%[46.1 µM]	?	-6.1%[38.3 µM]	-13.9%	?	0.9%	-16.4%
COc1cc(Cl)c(C)cc1Nc1nc2ccccc2nc1NS(=O)(=O)c1ccccc1	.	73.7	44.4%	.	8.5%[46.1 µM]	?	.	.	.	.	.
CCOc1ccc(Nc2ccc3nonc3c2[N+](=O)[O-])cc1	6.7%	?	-23.6%	1.2%	3.6%	?	.	.	.	.	.
CC(CN1CCCC1)OC(=O)c1cccc(F)c1 (centres undefined)	7.5%	78.0	-4.0%	17.8µM*	.	.	9.2%[10.4 µM]	17.8%	10.9%	13.1%	-7.9%
CC(C)C(NC(=O)C(Cc1ccc(O)cc1)NC(=O)C(NC(=O)C(F)(F)F)C(C)C)C(=O)O (centres undefined)	.	.	7.8%	0.4%	.	.	.	.	.	.	.
